Experiment [1] can be described thus: blockers of polyQ-driven CASP3 activation – cell-based (AID 1583). As to conditions: polyglutamine-induced caspase-3 activation, cell assay; stronger effect = higher value;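 tested at 10 µM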.
Experiment [2] in a line: yeast 75Q aggregation reduction – 75Q-TubU reporter (AID 1593). As to conditions: Yeast 75Q polyglutamine aggregation reporter.
The nature of experiment [3]: restoration of touch response, mutant HTT neurons – whole organism, C. elegans mechanosensory neurons, N-terminal huntingtin (AID 1599). As to conditions: C. elegans polyQ-huntingtin mechanosensory neurons, stronger effect = higher value.
The nature of experiment [4]: blockers of cytochrome c efflux from mitochondria – biochemical, purified mitochondria (AID 1603).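 Also: mouse liver mitochondria challenged with calcium chloride; signal normalized to the plate average as 100%.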 The settings on record: stronger effect = lower value.
Experiment [5] in a line: polyglutamine aggregate formation blockers (AID 1604). The settings on record: polyglutamine-induced protein aggregation inhibition assay; stronger effect = higher value; tested at 2.5 µM.
Experiment [6] is described as follows: glutamate transport activators, MN-1 cells, MN-1 cell line (AID 1612).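 Also: tested at 1 µM final; 0% = mean of DMSO vehicle wells on each plate; positive means more glutamate uptake than control and negative means less.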 The settings on record: MN-1 motor neuron cells, stronger effect = higher value.
Experiment [7] in a line: GFP-Q80 aggregate reduction, neuronal-like cells, cell-based, NGF-treated PC12, GFPQ80 (AID 1614).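 Also: lower means fewer inclusions and 0 means no inclusions at all.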 The settings on record: PC12 NGF-treated GFP-polyQ80 inclusion reduction.
Experiment [8] is described as follows: 75Q-TubH aggregate inhibition, S. cerevisiae, yeast (AID 1616). As to conditions: S. cerevisiae 75Q-TubH polyglutamine aggregation suppression; stronger effect = higher value.
Experiment [9] in a line: P. berghei load reduction in hepatocytes – cell-based, HepG2, luciferase luminescence, HepG2 viability, primary screen (AID 624349).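 Also: 100% = mean of DMSO negative control wells on the same plate.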 The settings on record: P. berghei liver stage in HepG2, luciferase luminescence, concentration not given here; parasite load remaining: stronger effect = lower value; viability: measured here: HepG2 viability without parasites.
Experiment [10] is described as follows: EMT-state selective cytotoxicity in co-culture – imaging, PC-3E GFP, TEM4-18 mCherry, primary screen (AID 1345086;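 active = compounds killing one labelled cell type while sparing the other, by normalised counts and ratio limits, not self-fluorescent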;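 as to all read-outs here: cells exposed to compound for 72 h before imaging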;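 as to red/green cell ratio (normalised): normalised mesenchymal count divided by normalised epithelial count so high means epithelial killing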). The settings on record: PC-3E GFP / TEM4-18 mCherry co-culture, imaging cell counts, at 1 µM; for red/green cell ratio (normalised): actives lie on both sides, counts scaled to control wells, 1 = unselective.
The nature of experiment [11]: viability loss with induced miR-34 in A549 – imaging, A549 dox-inducible miR-34, nuclei and caspase counts, primary screen (AID 1347080;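 active = compounds whose cell count with miR-34 switched on is under 0.7 times the count with it off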). The settings on record: A549 miR-34 inducible, Hoechst nuclei count, 48 h.
Experiment [12] is described as follows: galactose survival enhancers in mitochondrial complex I cybrids – cell-based, galactose medium, ATP luminescence, primary screen (AID 1645843;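 active = z-score of at least 1.8 in each of two replicates, scored against plate mean and spread of sample wells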;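 also: positive z means more ATP and so rescue of galactose-driven cybrid death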). The settings on record: complex I mutant cybrid cells, 72 h, stronger effect = higher value.
The mark [13] stands for this setting: measured here: epithelial PC-3E GFP cell survival.
Setting [14] is: measured here: mesenchymal TEM4-18 mCherry cell survival.
The mark [15] stands for this setting: stronger effect = lower value, cell number ratio, induced over uninduced.
The mark [16] stands for this setting: measured here: relative caspase fold change +Dox/-Dox.
The mark [17] stands for this setting: measured here: total cells with miR-34 induction, stronger effect = lower value.
The mark [18] stands for this setting: measured here: total cells without miR-34 induction.

“And” between values parts separate entries of the source, which are not always exact repeats. Identical values can stand only once. For some of these results: Entries with a potency or affinity are not part of this list. The source made the active and inactive calls. Rule as the data show it, unless noted: active = parasite load remaining mostly below about 12% (no sharp cut-off); inactive = mostly above about 10%.

For the compound `CC(=O)O[C@]1(C(C)=O)CCC2C3C[C@H](C)C4=CC(=O)CC[C@]4(C)C3CC[C@@]21C` (stereo partly specified), the inhibition in [1] was 28.3%. Besides, the score in experiment [2] worked out at 0.63. This compound also yielded a rescue above control in experiment [3] of 2.76. Also, in [4], the cytochrome c release ratio worked out at 1.2. The inhibition of aggregation in [5] stood at 59.1%. In addition, in [6], the glutamate uptake change is 30.6%. In [7], this compound gave an inclusion score of 2.5. In addition, in [8], the aggregation suppression score turned out to be 0.615. Besides, the parasite load remaining in [9] was 76.4% (inactive) and 20.6% (inactive). In experiment [9], the viability is 71.8% and 85.5%. Besides, the red/green cell ratio (normalised) in experiment [10] is 1.21 (inactive). Also, the normalised cell number in [10] (setting [13]) was determined as 1.07; in experiment [10] (setting [14]) it was 1.3. Also, the fold change in experiment [11] (setting [15]) was 0.945 (inactive); in experiment [11] (setting [16]) it was 3.26. The cell count turned out to be 8680 in experiment [11] (setting [17]) and 9190 in [11] (setting [18]).

Consider `CC(=O)[C@H]1CCC2C3CCC4=CC(=O)CC[C@]4(C)C3CC[C@@]21C` (stereo partly specified), for which the inhibition in experiment [1] came to 41.6%. The compound also gave a score in [2] of 0.59. This compound gave a rescue above control in experiment [3] of 3.59. In addition, the cytochrome c release ratio in experiment [4] stood at 1.24. In experiment [5], this compound had an inhibition of aggregation of 84.5%. For the same compound, the glutamate uptake change in experiment [6] was -1.48%. In experiment [8], this compound came in with an aggregation suppression score of 0.333. Further, the parasite load remaining in experiment [9] is 49.3% (inactive) and 27.2% (inactive). For the same compound, the viability in experiment [9] was 66.1% and 99.4%. The red/green cell ratio (normalised) in experiment [10] was 0.96 (inactive). Besides, the results for the normalised cell number in [10] (setting [13]) and in experiment [10] (setting [14]) were 1.15 and 1.11, respectively. The fold change was 0.856 (inactive) in [11] (setting [15]) and 1.4 in experiment [11] (setting [16]). The results for the cell count in experiment [11] (setting [17]) and in experiment [11] (setting [18]) were 9840 and 11500, respectively.

Take `C#C[C@]1(O)CCC2C3CCc4cc(OC)ccc4C3CC[C@@]21C` (stereo partly specified): the parasite load remaining in experiment [9] is 13.7% (inactive). In [9], the viability amounted to 131%. The red/green cell ratio (normalised) in experiment [10] was 1.01 (inactive). Moreover, the normalised cell number in experiment [10] (setting [13]) is 1.1; in [10] (setting [14]), 1.11. The fold change in experiment [11] (setting [15]) was 0.913 (inactive) and 0.85 (inactive); in experiment [11] (setting [16]), 1.29 and 1.24. Further, the cell count in experiment [11] (setting [17]) was 8740 and 9660; in experiment [11] (setting [18]), 9570 and 11400. In [12], the z-score is -1.44 (inactive).

Regarding `CN[C@@H]1C(O)[C@@H](O[C@@H]2[C@@H](O)[C@H](O[C@H]3OC(CN)=CC[C@H]3N)[C@@H](N)C[C@H]2N)OC[C@]1(C)O` (stereo partly specified), the inhibition in experiment [1] amounted to 11.9%. In experiment [2], this compound registered a score of 1.54. The compound also yielded a rescue above control in experiment [3] of -2.25. Also, the cytochrome c release ratio in [4] is 1.22. In addition, the inhibition of aggregation in experiment [5] is 66.2%. Further, in experiment [6], the glutamate uptake change was -12%. The inclusion score in experiment [7] was determined as 2. In experiment [8], the aggregation suppression score came out at 1.05. Moreover, in [9], the parasite load remaining was 96.3% (inactive) and 41.6% (inactive). Further, the viability in experiment [9] is 74.6% and 94.8%. The red/green cell ratio (normalised) in [10] is 1.18 (inactive). The normalised cell number in experiment [10] (setting [13]) is 1.02; in [10] (setting [14]) it was 1.2. Also, the fold change is 0.967 (inactive) in experiment [11] (setting [15]) and 4.46 in [11] (setting [16]). The cell count in [11] (setting [17]) amounted to 11400; in experiment [11] (setting [18]), 11800.

The compound `CN1CCN(CCC=C2c3ccccc3Sc3ccc(S(=O)(=O)N(C)C)cc32)CC1` had an inhibition in experiment [1] of 35.1%. In addition, the score in experiment [2] came out at 0.75. The compound also had a rescue above control in experiment [3] of 18.8. Further, the cytochrome c release ratio in experiment [4] stood at 2.01. Also, the inhibition of aggregation in experiment [5] amounted to 76%. Also, in experiment [6], the glutamate uptake change was -21.1%. This compound also displayed an aggregation suppression score in experiment [8] of 0.481. Also, in experiment [9], the parasite load remaining was 192% (inactive) and 47.1% (inactive). Also, the viability in experiment [9] is 71.3% and 85.4%. Further, in [10], the red/green cell ratio (normalised) was 1.07 (inactive). For the same compound, the normalised cell number in [10] (setting [13]) was 0.83; in experiment [10] (setting [14]), 0.89. Besides, the fold change was 0.878 (inactive) in experiment [11] (setting [15]) and 3.25 in experiment [11] (setting [16]). Besides, the cell count turned out to be 9700 in experiment [11] (setting [17]) and 11100 in experiment [11] (setting [18]).

The values above are taken from PubChem BioAssay.
